Laboratory results published in PubChem BioAssay (Tox21).
Inconclusive results are not listed. The source made the active and inactive calls. Unless noted, calls follow the shape of the dose curve; as a rule, active = well fitted curve in the direction sought with a large enough effect in the repeat runs; inconclusive = weak or mixed curves; inactive = no such curve, though single readings can be large; an effect the other way counts as inactive or inconclusive.

Experiments:
[1] = target: Thyrotropin receptor (Homo sapiens) (UniProt P16473); test: qHTS assay to identify small molecule antagonists of the thyroid stimulating hormone receptor (TSHR) signaling pathway (AID 1259385; calls by dose curve; also: nearly all actives have a fitted effect of over 20% in size)
Chain of Thyrotropin receptor (Homo sapiens) (P16473 whole entry, looked up): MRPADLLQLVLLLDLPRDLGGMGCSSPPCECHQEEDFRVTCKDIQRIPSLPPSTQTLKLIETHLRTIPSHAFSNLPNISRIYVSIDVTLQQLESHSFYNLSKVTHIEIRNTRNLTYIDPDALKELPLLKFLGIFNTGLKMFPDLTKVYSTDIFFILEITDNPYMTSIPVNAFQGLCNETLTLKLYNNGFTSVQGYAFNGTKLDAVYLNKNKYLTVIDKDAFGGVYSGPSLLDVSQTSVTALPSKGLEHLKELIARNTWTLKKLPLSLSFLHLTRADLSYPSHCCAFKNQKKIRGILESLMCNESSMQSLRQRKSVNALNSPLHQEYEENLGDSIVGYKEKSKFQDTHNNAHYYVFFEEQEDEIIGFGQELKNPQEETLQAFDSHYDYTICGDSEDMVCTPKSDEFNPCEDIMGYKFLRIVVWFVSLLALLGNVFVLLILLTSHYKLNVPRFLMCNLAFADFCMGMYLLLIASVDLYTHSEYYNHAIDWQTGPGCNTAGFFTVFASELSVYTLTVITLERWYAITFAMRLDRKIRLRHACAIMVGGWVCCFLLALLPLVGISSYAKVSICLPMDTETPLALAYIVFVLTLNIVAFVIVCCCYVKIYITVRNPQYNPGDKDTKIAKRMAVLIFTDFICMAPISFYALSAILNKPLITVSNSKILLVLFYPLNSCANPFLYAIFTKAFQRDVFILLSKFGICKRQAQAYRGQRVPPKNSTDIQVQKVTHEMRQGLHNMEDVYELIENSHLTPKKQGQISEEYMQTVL
How it was run: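 Antagonist mode: compound-treated TSHR-expressing HEK293 cells were stimulated with 1.5 ng/mL TSH (final) in presence of Ro20-1724 for 30 min at RT. HTRF cAMP detection after 1 h; each compound tested at 15 concentrations, triplicate.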

[2] = qHTS assay to identify small molecule agonists of the estrogen receptor alpha (ER-alpha) signaling pathway in the presence of an antagonist - cell viability counter screen (AID 1259386);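 also: series mostly up to about 92 µM; cells exposed to compounds for 22 h at 37 °C before the viability read; nearly all actives have a fitted effect of over 30% in size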
How it was run: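 ICI-182,780 at 10.0nM final accompanies the compound titration (15 concentrations, 22hr, 37C) on VM7Luc4E2 cells. The CellTiter-Fluor fluorescence readout runs in the same wells as the luciferase assay.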

[3] = target: Progesterone receptor (Homo sapiens) (UniProt P06401); test: qHTS assay to identify small molecule agonists of the progesterone receptor (PR) signaling pathway (AID 1346784; calls by dose curve; also: nearly all actives have a fitted effect of over 30% in size)
Chain of Progesterone receptor (Homo sapiens) (P06401 whole entry, looked up): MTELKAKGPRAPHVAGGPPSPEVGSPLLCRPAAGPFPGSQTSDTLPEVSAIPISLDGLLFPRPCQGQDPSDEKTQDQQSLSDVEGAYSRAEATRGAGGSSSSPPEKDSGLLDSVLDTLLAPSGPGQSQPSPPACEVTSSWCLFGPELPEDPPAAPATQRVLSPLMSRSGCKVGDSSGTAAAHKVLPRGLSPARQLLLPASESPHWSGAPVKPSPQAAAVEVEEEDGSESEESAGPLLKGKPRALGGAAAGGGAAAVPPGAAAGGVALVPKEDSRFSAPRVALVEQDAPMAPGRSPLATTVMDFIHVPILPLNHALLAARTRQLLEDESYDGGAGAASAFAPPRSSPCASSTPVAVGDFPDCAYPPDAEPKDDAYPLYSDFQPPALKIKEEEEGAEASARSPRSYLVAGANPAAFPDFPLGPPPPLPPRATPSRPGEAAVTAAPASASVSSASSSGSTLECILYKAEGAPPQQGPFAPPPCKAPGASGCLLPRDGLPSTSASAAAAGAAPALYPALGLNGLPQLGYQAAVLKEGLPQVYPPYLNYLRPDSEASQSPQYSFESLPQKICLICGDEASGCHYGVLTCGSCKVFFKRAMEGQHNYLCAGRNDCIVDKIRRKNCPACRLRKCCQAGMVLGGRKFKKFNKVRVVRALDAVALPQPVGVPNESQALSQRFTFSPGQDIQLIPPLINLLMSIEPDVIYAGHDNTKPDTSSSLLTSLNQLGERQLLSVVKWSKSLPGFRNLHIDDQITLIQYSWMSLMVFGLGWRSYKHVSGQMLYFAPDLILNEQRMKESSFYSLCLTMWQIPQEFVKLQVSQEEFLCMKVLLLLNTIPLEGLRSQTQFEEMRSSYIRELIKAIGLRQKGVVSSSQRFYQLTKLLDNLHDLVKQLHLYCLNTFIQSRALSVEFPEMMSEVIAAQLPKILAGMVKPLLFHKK
How it was run: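 PR-UAS-bla HEK 293T cells (beta-lactamase reporter under UAS) in 2% charcoal-stripped FBS, dosed with 23 nL compound after 6 hr, incubated 16hr at 37C. LiveBLAzer B/G FRET substrate added, fluorescence read after 2 hours.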

[4] = target: Progesterone receptor (Homo sapiens) (UniProt P06401); test: qHTS assay to identify small molecule antagonists of the progesterone receptor (PR) signaling pathway (AID 1346795; active = well fitted inhibition curve with a large enough effect in the signal ratio in the repeat runs, not every such curve was filed as active; the % refers to the signal ratio)
How it was run: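 PR-UAS-bla HEK293T cells with beta-lactamase reporter under UAS control, in 2% charcoal-stripped FBS, treated with compounds plus 1 nM promegestone (R5020, final) for 16 hr at 37C. Read-out: FRET beta-lactamase substrate fluorescence after 2 hr at room temperature.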

[5] = qHTS assay to identify small molecule agonists of the progesterone receptor (PR) signaling pathway - cell viability counter screen (AID 1346799; calls by dose curve; also: nearly all actives have a fitted effect of over 45% in size)
How it was run: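 Counter screen in the PR-UAS-bla HEK293T wells (2% charcoal-stripped FBS, 16 h compound exposure at 37 C) after the bla read. CellTiter-Glo added, 30 min at room temperature, luminescence read as cell viability.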

[6] = qHTS assay to identify small molecule antagonists of the TGF-beta/Smad signaling pathway - cell viability counter screen (AID 1346824); also: nearly all actives have a fitted effect of over 50% in size
How it was run: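 Cytotoxicity counter-screen run in the same wells as the beta-lactamase Smad reporter read: CellTiter-Glo luminescence after 30 min at room temperature. HEK 293T SBE-bla cells had 5 hr compound exposure at 37 C with TGF-beta1 (0.25 ng/mL stock).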

[7] = qHTS assay to identify small molecule agonists of the TGF-beta/Smad signaling pathway (AID 1346859; active = well fitted activation curve with a large enough effect in the signal ratio in the repeat runs, not every such curve was filed as active; the % refers to the signal ratio; also: series mostly up to about 77 µM)
How it was run: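 SBE-bla HEK293T cells plated overnight, then compound exposure for 5 h at 37 C. Beta-lactamase reporter read with LiveBLAzer B/G FRET substrate after 2 h at room temperature, fluorescence at 405 nm excitation, 460/530 nm emission.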

[8] = target: Thyrotropin-releasing hormone receptor (Homo sapiens) (UniProt P34981); test: qHTS assay to identify small molecule antagonists of the thyrotropin-releasing hormone receptor (TRHR) signaling pathway (AID 1346877; active = well fitted inhibition curve with a large enough effect in the repeat runs, not every such curve was filed as active; also: series mostly up to about 51 µM)
Chain of Thyrotropin-releasing hormone receptor (Homo sapiens) (P34981 whole entry, looked up): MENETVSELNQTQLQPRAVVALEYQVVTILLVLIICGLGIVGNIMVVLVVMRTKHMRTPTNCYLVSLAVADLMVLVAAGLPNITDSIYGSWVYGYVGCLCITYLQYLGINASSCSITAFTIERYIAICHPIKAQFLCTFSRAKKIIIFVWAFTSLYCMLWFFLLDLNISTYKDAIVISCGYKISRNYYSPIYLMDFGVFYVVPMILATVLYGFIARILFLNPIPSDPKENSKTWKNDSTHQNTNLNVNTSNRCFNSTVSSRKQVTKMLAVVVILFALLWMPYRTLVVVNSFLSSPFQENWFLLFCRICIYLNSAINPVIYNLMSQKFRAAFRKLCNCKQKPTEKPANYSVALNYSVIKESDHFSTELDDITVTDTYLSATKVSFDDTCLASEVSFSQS
How it was run: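 Screening used HEK293 cells engineered with TRHR, with a brief 5 min room-temperature compound exposure preceding addition of TRH to 1 nM. The read-out was kinetic calcium-dye fluorescence, concentration-response from 15 doses in triplicate.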

[9] = Human pregnane X receptor (PXR) small molecule agonists, qHTS cell viability counter screen (AID 1346977); also: nearly all actives have a fitted effect of over 50% in size
How it was run: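 PXR-Luc HepG2 cells (2,000/well, 5% charcoal-stripped FBS) preincubated 5 hr, then exposed to compounds 24 hr at 37 C. Viability read in the same wells by CellTiter-Fluor fluorescence, reagent added at 23 hr, 1 hr incubation.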

[10] = Caspase-3/7 induction in HepG2 cells by small molecules, qHTS assay (AID 1346978); also: nearly all actives have a fitted effect of over 15% in size
How it was run: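 Caspase-3/7 induction was measured by Caspase-Glo 3/7 luminescence (30 min, room temperature) after a 17 hr compound exposure of wild-type HepG2 cells seeded at 2,000 per well and pre-incubated 5 hr.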

[11] = Caspase-3/7 induction in CHO-K1 cells by small molecules, qHTS cell viability counter screen (AID 1346979); also: nearly all actives have a fitted effect of over 35% in size
How it was run: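 Wild-type CHO-K1 cells (1,500/well) treated with compound after 5 h plating; after 16 h at 37C, viability read as CellTiter-Fluor fluorescence following 1 h reagent incubation, in the same wells as the caspase read.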

[12] = Caspase-3/7 induction in CHO-K1 cells by small molecules, qHTS assay (AID 1346980); also: nearly all actives have a fitted effect of over 15% in size
How it was run: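 Luminescent Caspase-Glo 3/7 read (30min, room temperature) quantified apoptosis induction. Cells were wild-type CHO-K1, treated with compound for 17hr at 37 C and 5% CO2.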

[13] = Caspase-3/7 induction in HepG2 cells by small molecules, qHTS cell viability counter screen (AID 1346981); also: series mostly up to about 92 µM; nearly all actives have a fitted effect of over 30% in size
How it was run: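 Multiplexed with the caspase-3/7 assay: HepG2 cells, 16 hr compound treatment, CellTiter-Fluor viability detection by fluorescence.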

[14] = target: Nuclear receptor subfamily 1 group I member 2 (Homo sapiens) (UniProt O75469); test: Human pregnane X receptor (PXR) small molecule agonists, qHTS assay (AID 1346982); also: nearly all actives have a fitted effect of over 35% in size
Chain of Nuclear receptor subfamily 1 group I member 2 (Homo sapiens) (O75469 whole entry, looked up): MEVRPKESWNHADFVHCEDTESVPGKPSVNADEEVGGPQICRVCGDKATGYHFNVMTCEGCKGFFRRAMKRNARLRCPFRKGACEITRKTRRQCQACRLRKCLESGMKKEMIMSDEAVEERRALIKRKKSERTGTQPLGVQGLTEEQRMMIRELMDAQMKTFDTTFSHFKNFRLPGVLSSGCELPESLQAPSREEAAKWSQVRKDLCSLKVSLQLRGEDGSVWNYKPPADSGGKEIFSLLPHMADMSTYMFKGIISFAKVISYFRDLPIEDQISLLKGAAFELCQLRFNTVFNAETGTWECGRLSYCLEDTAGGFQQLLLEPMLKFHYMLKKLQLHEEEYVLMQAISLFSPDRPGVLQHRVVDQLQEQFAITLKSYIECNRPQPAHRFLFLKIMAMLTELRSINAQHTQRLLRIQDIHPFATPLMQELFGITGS
How it was run: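 We seeded PXR-Luc HepG2 cells in assay medium containing 5% charcoal-stripped FBS, added compounds 5 hr later, incubated 24 hr, and read luminescence with ONE-Glo reagent.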

[15] = qHTS assay to identify small molecule antagonists of the progesterone receptor (PR) signaling pathway - cell viability counter screen (AID 1346798); also: series mostly up to about 92 µM; nearly all actives have a fitted effect of over 50% in size
How it was run: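 PR-UAS-bla HEK293T cells, 3,000/well in 2% charcoal-stripped FBS medium, dosed with compounds plus R5020 agonist and incubated 16 h at 37C. Viability then measured in the same wells by CellTiter-Glo luminescence after 30 min at RT.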

[16] = qHTS assay to identify small molecule agonists of the TGF-beta/Smad signaling pathway - cell viability counter screen (AID 1346829); also: top concentration of the series differs between compounds; nearly all actives have a fitted effect of over 45% in size
How it was run: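 Same-well cytotoxicity: CellTiter-Glo added after the 2 hr room-temperature beta-lactamase substrate step, luminescence measured 30 min later; cells had 5 hr of compound at 37 C.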

[17] = target: Thyrotropin-releasing hormone receptor (Homo sapiens) (UniProt P34981); test: qHTS assay to identify small molecule agonists of the thyrotropin-releasing hormone receptor (TRHR) signaling pathway (AID 1346891; calls by dose curve; also: series mostly up to about 58 µM)
How it was run: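 HEK293 cells expressing TRHR plated 18 h at 37 C/5% CO2, calcium dye-loaded 2 h at 37 C, then compound added (agonist mode); kinetic calcium fluorescence read 3 min at 1 s intervals; 15 concentrations in triplicate.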

[18] = target: Nuclear receptor subfamily 1 group I member 2 (Homo sapiens) (UniProt O75469); test: CYP3A4 induction through human pregnane X receptor (PXR) by small molecules, qHTS assay (AID 1346984); also: nearly all actives have a fitted effect of over 40% in size
How it was run: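 qHTS, concentration-response format: HepG2 DPX-2 line, PXR/CYP3A4-luc. Exposure 24 h, 37C. Substrate Luciferin-IPA 3uM final, 3 h. Detection One-Glo, 30 min RT.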

[19] = target: Nuclear receptor subfamily 1 group I member 2 (Homo sapiens) (UniProt O75469); test: Human pregnane X receptor (PXR) activation by small molecules, qHTS assay (AID 1346985); also: nearly all actives have a fitted effect of over 40% in size
How it was run: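 DPX-2 cells (HepG2 co-transfected with a PXR response element and a CYP3A4-promoter luciferase construct) were seeded at 2,000 per well, rested 5 hr at 37C, then exposed to DMSO-dissolved compounds for 24 hr. Activation was read as luciferase luminescence.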

[20] = target: Nuclear receptor subfamily 1 group I member 2 (Rattus norvegicus) (UniProt Q9R1A7); test: Rat pregnane X receptor (rPXR) activation by small molecules, qHTS assay (AID 1346983); conditions: rPXR luciferase reporter cells, One-Glo luminescence, 24 h; active compounds read high; also: nearly all actives have a fitted effect of over 20% in size
Chain of Nuclear receptor subfamily 1 group I member 2 (Rattus norvegicus) (Q9R1A7 whole entry, looked up): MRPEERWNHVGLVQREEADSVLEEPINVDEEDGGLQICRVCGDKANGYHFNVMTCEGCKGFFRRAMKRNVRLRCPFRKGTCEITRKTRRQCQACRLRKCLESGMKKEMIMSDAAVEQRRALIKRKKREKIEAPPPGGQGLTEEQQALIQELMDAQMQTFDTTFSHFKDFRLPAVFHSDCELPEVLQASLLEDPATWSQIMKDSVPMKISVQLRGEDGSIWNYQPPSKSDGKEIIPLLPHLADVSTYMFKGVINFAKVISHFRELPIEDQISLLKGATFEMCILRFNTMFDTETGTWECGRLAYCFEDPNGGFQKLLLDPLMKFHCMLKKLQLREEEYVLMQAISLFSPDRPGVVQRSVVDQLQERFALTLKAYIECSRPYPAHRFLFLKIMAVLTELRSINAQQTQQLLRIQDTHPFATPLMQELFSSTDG
How it was run: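 Luminescent readout (One-Glo luciferase, 30 min room temperature) followed 24 hr compound treatment at 37 C of rPXR cells plated 2,000 per well and preincubated 5hr; qHTS format with compounds delivered in DMSO.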
% is scaled to controls: 0 for no effect and ±100 for the full control effect.

CC(C)(O)C#CC(C)(C)O
inactive: Potency [1] | Potency [2] | Potency [3] | Potency [4] | Potency [5] | Potency [6] | outcome [7] | outcome [8] | Potency [9] | Potency [10] | Potency [11] | outcome [12] | Potency [13] | Potency [14]

Cc1c(NC(C)C)c(=O)n(-c2ccccc2)n1C
inactive: Potency [1] | Potency [2] | Potency [3] | Potency [15] | Potency [5] | Potency [6] | outcome [16] | outcome [7] | outcome [8] | outcome [17] | Potency [9] | Potency [10] | Potency [11] | outcome [12] | Potency [13] | Potency [14] | Potency [18] | Potency [19]

CCO/C([O-])=N/c1c[n+](N2CCOCC2)no1
inactive: Potency [1] | Potency [2] | Potency [3] | Potency [4] | Potency [5] | Potency [6] | outcome [7] | outcome [8] | outcome [17] | Potency [9] | Potency [10] | Potency [11] | outcome [12] | Potency [13] | Potency [14] | max activation [20] 0.703% | Potency [18] | Potency [19]

CN1N=C(C(N)=O)CCC1=O
inactive: Potency [1] | Potency [2] | Potency [3] | Potency [4] | Potency [5] | Potency [6] | outcome [16] | outcome [7] | Potency [9] | Potency [10] | Potency [11] | outcome [12] | Potency [13] | Potency [14]

Cc1ccc(=O)n(-c2ccccc2)c1
inactive: Potency [1] | Potency [2] | Potency [3] | Potency [15] | Potency [5] | Potency [6] | outcome [16] | outcome [7] | outcome [8] | outcome [17] | Potency [9] | Potency [10] | Potency [11] | outcome [12] | Potency [13] | Potency [14]

CCc1cccc2c(CCO)c[nH]c12
inactive: Potency [1] | Potency [2] | Potency [3] | Potency [4] | Potency [5] | Potency [6] | outcome [16] | outcome [7] | outcome [8] | outcome [17] | Potency [9] | Potency [10] | Potency [11] | Potency [13] | Potency [14]

C=CCCCCCCCCC=O
inactive: Potency [1] | Potency [2] | Potency [3] | Potency [4] | Potency [6] | outcome [16] | outcome [7] | Potency [9] | Potency [10] | Potency [11] | Potency [13] | Potency [14]

CCOC(=O)c1c(C)n(C)c2ccc(O)cc12
inactive: Potency [1] | Potency [2] | Potency [3] | Potency [15] | Potency [5] | Potency [6] | outcome [16] | outcome [7] | outcome [8] | outcome [17] | Potency [9] | Potency [10] | Potency [11] | outcome [12] | Potency [13] | Potency [18] | Potency [19]

O=Cc1cccc([N+](=O)[O-])c1
inactive: Potency [1] | Potency [2] | Potency [3] | Potency [4] | Potency [6] | outcome [16] | outcome [7] | outcome [8] | outcome [17] | Potency [9] | Potency [10] | Potency [11] | outcome [12] | Potency [13] | Potency [14]

NS(=O)(=O)c1ccccc1Cl
inactive: Potency [1] | Potency [2] | Potency [3] | Potency [4] | Potency [5] | Potency [6] | outcome [7] | Potency [9] | Potency [10] | Potency [11] | outcome [12] | Potency [13] | Potency [14]

COc1ccc2c(c1)c(CC(=O)OCC(=O)O)c(C)n2C(=O)c1ccc(Cl)cc1
inactive: Potency [1] | Potency [2] | Potency [3] | Potency [4] | Potency [5] | Potency [6] | outcome [8] | outcome [17] | Potency [9] | Potency [10] | Potency [11] | outcome [12] | Potency [13] | Potency [14]

CO[C@]12C[C@@H](COC(=O)c3cncc(Br)c3)CN(C)[C@@H]1Cc1cn(C)c3cccc2c13
inactive: Potency [1] | Potency [2] | Potency [3] | Potency [4] | Potency [5] | Potency [6] | outcome [16] | outcome [7] | outcome [8] | outcome [17] | Potency [9] | Potency [10] | Potency [11] | Potency [13] | Potency [14]

C[N+](C)(C)CC(O)CC(=O)[O-] (configuration not stated)
inactive: Potency [1] | Potency [2] | Potency [3] | Potency [15] | Potency [5] | Potency [6] | outcome [16] | outcome [7] | outcome [8] | outcome [17] | Potency [9] | Potency [10] | Potency [11] | outcome [12] | Potency [13]

COC(=O)c1cc(C(=O)OC)cc(S(=O)(=O)O)c1
inactive: Potency [1] | Potency [2] | Potency [3] | Potency [5] | Potency [6] | outcome [16] | outcome [7] | outcome [8] | outcome [17] | Potency [9] | Potency [10] | Potency [11] | outcome [12] | Potency [13] | Potency [14]

Cn1cc(S(C)=O)c(=O)c2ccc(F)cc21 (configuration not stated)
inactive: Potency [1] | Potency [2] | Potency [4] | Potency [15] | Potency [5] | Potency [6] | outcome [16] | outcome [7] | outcome [8] | outcome [17] | Potency [9] | Potency [10] | Potency [11] | outcome [12] | Potency [13] | Potency [14]
